Screening results: PubChem BioAssay, several laboratories
AHR activator: AHR activators, primary screen, cell-based, luminescence, luciferase reporter, human. activation, % at 5 µM. Aryl hydrocarbon receptor (Homo sapiens), P35869. AHR-responsive luciferase reporter cells. AID 2796, 2010. actives 2.5% (n = 320,000); in the data active means activation above about 47%
Target sequence (P35869 whole entry, looked up): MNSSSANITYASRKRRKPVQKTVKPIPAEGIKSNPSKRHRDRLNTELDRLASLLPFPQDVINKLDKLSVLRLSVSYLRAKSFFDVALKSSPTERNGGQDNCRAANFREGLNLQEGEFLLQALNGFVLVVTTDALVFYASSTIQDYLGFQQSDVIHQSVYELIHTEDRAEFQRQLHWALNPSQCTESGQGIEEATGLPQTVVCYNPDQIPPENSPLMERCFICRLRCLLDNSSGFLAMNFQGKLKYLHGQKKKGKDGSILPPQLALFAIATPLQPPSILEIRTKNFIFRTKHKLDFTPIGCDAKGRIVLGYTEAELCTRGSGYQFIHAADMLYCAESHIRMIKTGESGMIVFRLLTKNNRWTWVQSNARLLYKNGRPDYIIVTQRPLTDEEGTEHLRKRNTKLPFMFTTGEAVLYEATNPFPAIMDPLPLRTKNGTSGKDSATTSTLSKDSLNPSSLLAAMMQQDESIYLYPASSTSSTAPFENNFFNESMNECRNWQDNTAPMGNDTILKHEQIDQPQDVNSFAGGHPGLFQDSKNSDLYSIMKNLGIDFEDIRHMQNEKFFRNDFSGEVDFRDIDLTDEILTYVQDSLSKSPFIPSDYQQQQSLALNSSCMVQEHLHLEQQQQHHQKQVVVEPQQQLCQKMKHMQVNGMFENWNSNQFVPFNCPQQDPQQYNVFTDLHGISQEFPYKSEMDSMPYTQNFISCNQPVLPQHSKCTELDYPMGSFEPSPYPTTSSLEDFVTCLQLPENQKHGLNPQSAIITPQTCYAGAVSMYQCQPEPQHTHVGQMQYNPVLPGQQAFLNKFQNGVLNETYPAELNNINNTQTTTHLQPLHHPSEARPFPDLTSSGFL
FXN GAA850 act: FXN promoter activators, primary screen, cell-based, luciferase luminescence, HEK293 lucGAA850 | actives 0.56% (n = 360,000) | activation, % at 6 µM | HEK293 lucGAA850 FXN promoter luciferase reporter, 24 h; percent of 10 µM SAHA response;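 active means activation above the average of all compounds screened plus 3 SD, cutoff fixed separately per campaign, cut at about 7.5% in these data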
HSF1 inh: HSF1 inhibitors in luciferase reporter cells, primary screen, cell-based, NIH3T3, luminescence | actives 0.77% (n = 300,000) | AID 2098, 2009 | NIH3T3-HGL HSE-luciferase, MG132-induced, luminescence 8 h; stronger effect = lower value | activity change, negative = inhibition, % at 7.5 µM (by protocol);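 active means more than half of replicate wells show activity change below -50%, luminescence cut by over half; inconclusive means some wells, but at most half, below -50%; inactive means no replicate well below -50%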;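 further: luciferase reports HSF-1 transcriptional activity via heat shock element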
HSF-1 act: HSF-1 activators, primary screen, NIH3T3-HGL cells, MG132 stress, luminescence, single point; NIH3T3-HGL HSF-1 luciferase reporter, 8 h; 100% = twice DMSO control signal; activation, % at 9 µM; actives 1.7% (n = 300,000);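 active means mean replicate activation of at least 50% with a set share of replicates each reaching 50%; inconclusive means only one of those two conditions met; inactive means mean below 50% and too few replicates reaching it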
Numbers stand for hits; . = inactive; ? = inconclusive; / = no result given. A selection: hits, their analogues and other compounds. The true share with any hit is near 4.6%.

SMILES	AHR activator	FXN GAA850 act	HSF1 inh	HSF-1 act
C=CCc1cccc(CNc2nc3ccccc3n2CC)c1O	.	.	.	.
Cc1cc(C)n(-c2nc(NC(C)(C)C)nc(NC(C)(C)C)n2)n1	.	.	.	.
Cc1ccsc1/C=N\Nc1cn[nH]c(=O)c1Cl	.	.	/	/
O=C(Nc1nccs1)c1ccc(COc2ccccc2)o1	.	.	.	56
Fc1cccc(CSc2ccc(-c3ccc4c(c3)OCO4)nn2)c1	.	.	.	.
Clc1ccc(OCc2nnc(-c3ccccc3Br)o2)c(Cl)c1	.	.	.	61
Cc1nnc(N/N=C/c2ccccc2O)n1N	48	.	.	71
COc1ccc(NC(=O)Nc2nnc(-c3ccncc3)s2)cc1	.	.	.	.
CCOc1ccc(-c2nnn(CC(=O)NCc3ccc(OC)cc3)n2)cc1OCC	.	.	.	.
COc1cc2nc(N(C)C)nc(N)c2cc1OC	65	.	.	.
c1ccc2[nH]c(N3CCOCC3)nc2c1	.	.	.	.
CCOc1nc(N=C(N)N)nc2c(C)cccc12	49	.	.	.
CC(=O)Nc1ccc(SCC(=O)c2cc(C)n(-c3ccccc3F)c2C)cc1	.	.	-68	.
COc1cc(/C=N/N2C(=O)c3ccccc3NC2(C)c2cccc([N+](=O)[O-])c2)cc(Br)c1O (centres undefined)	.	.	.	55.6
COc1ccc(CN2C(=O)C(C)Nc3ncnc(N4CCN(c5ccccn5)CC4)c32)cc1 (centres undefined)	.	.	/	/
Cc1ccc(-n2c(C)cc(/C=c3/sc4nc5ccccc5n4c3=O)c2C)cc1	.	/	-82	.
Clc1ccc(-c2nc3nc4ccccc4nc3n2Cc2ccco2)cc1	53	.	/	/
O=C(Nc1ccc(Cl)cc1)[C@@H]1[C@@H]2C(=O)N(c3ccc(Cl)cc3Cl)C(=O)[C@@H]2[C@H]2C=CC=NN21	.	/	.	.
CCOC(=O)c1[nH]cnc1C(=O)Nc1ccccc1	.	.	.	.
C=CCSc1n[nH]c(-c2ccc(OCCCC)cc2)n1	.	.	.	66
O=C(Nc1nc2ccccc2[nH]1)c1ccccc1[N+](=O)[O-]	.	.	.	.
NC1=NC2(CCCC2)n2c(nc3ccccc32)N1	.	.	.	.
O=C(NCC1CC1)c1ccc2c3n(nc2c1)-c1ccccc1CO3	.	.	.	57.9
CNC(=O)NNC(=O)c1csc(-c2ccc(C(F)(F)F)cc2Cl)n1	.	.	.	.
Cc1ccc(S(=O)(=O)N2CCC(N3CCN(C)CC3)CC2)cc1Cl	.	.	.	.
SMILES	AHR activator	FXN GAA850 act	HSF1 inh	HSF-1 act
Cc1nc(CNS(=O)(=O)c2ccc(Br)cc2)cs1	.	.	.	.
O=C(NCC(=O)N1CCCCCCC1)c1ccc(Br)o1	.	.	.	.
NCCCn1c(C(=O)c2cc(Cl)c(N)c(Cl)c2)c2ccc(C(F)(F)F)cc2[n+]1[O-]	57	.	.	.
CCOC(=O)c1c(C)[nH]c(O)c1C=Nc1ccc(C(F)(F)F)cc1	62	.	.	.
CCCCCCC(=O)Nc1nc(C)c(-c2csc(Nc3ccccc3OC)n2)s1	69	.	.	.
Cc1cccc(NC(=S)NC(=O)c2ccc(Br)o2)c1C	.	.	.	92
CCC(=O)O[C@]1(C(=O)SCF)[C@H](C)C[C@H]2[C@@H]3C[C@H](F)C4=CC(=O)C=C[C@]4(C)[C@@]3(F)[C@@H](O)C[C@@]21C	.	/	-52.7	.
COc1cccc(OCc2cc(C(=O)NCCN3CCCCC3CO)no2)c1 (centres undefined)	.	.	.	.
O=C(c1ccncc1)N1CCN(c2ccc(F)cc2)CC1	.	.	-65.9	.
CC(=O)C1=C(O)C(=O)N(c2nccs2)C1c1ccccc1 (centres undefined)	.	.	.	60
CCOC(=O)Cc1cc(=O)n2[nH]c(-c3ccc(C)cc3)cc2n1	.	.	.	.
O=C(CCc1ccccc1)NN1C(=O)C2C3C=CC(O3)C2C1=O (centres undefined)	.	.	.	.
COc1ccc(Br)cc1CNC(=O)Nc1cccs1	.	.	.	?
COc1ccc(-n2c(=O)[nH]cc(C(=O)N3CCc4ccccc43)c2=O)cc1	.	.	.	.
Cc1nnc(N/N=C/c2c(Cl)cccc2Cl)n1N	.	.	.	.
O=C(Nc1cccc(NC(=O)c2ccc([N+](=O)[O-])o2)c1)c1ccco1	.	.	.	93
Nc1c(-c2ccc(Cl)cc2)nnn1-c1ccccc1	.	.	.	58
COc1cc(NC(=O)c2cccnc2)c(OC)cc1NC(=O)c1ccc(Br)cc1	.	.	.	.
COc1ccccc1CC(=O)Nc1ccc2[nH]ncc2c1	.	.	.	.
Cc1cccc(OCCn2cc(/C=N/NC(=O)c3ccncc3)c3ccccc32)c1	.	.	.	.
Brc1ccc(Nc2nc(-c3cccnc3)cs2)cc1	.	.	.	.
O=C(CSc1ccc(-c2nc3ccccc3[nH]2)cn1)Nc1ccc(S(=O)(=O)NC2CC2)cc1	.	.	.	51
Cc1ccc(NC(=O)CSCC(=O)OCc2cc(=O)oc3cc(O)ccc23)c(C)c1	.	.	.	.
Cc1cc(C)n2ncc(C(=O)Nc3ccc4c(c3)OCO4)c2n1	73	.	.	.
O=C(CSc1cn(Cc2ccccc2)c2ccccc12)Nc1nccs1	.	.	.	65
SMILES	AHR activator	FXN GAA850 act	HSF1 inh	HSF-1 act
O=c1cc(/C=C/c2ccccc2)oc2ccccc12	60	.	.	.
O=C(CSc1nnc(-c2ccco2)o1)NC1CCCCC1	.	.	.	.
CC1=C(SCc2ccccc2)C(=O)c2ccccc2C1=O	/	.	/	/
CSCCC(NC(=O)c1ccccc1Cl)C(=O)NNC(=O)c1ccccc1O (centres undefined)	58	.	.	.
Clc1ccccc1-c1nn2c(Cn3cnc4ccccc43)nnc2s1	.	.	.	.
O=C(Nc1ccccc1-c1ccccc1)c1cccc([N+](=O)[O-])c1	56.0	.	.	.
Cc1cc(/C=C2\SC(=O)N(C)C2=O)c(C)n1-c1ccc(O)cc1	.	.	-70	.
COC(=O)c1c(C)[nH]c(C(=O)/C=C/c2ccc(C)cc2)c1C	.	.	.	.
Cc1cc(C(=O)Cn2nc(C(=O)O)c3ccccc3c2=O)c(C)n1CCc1ccc(F)cc1	.	.	.	.
CCOc1cc(-c2nc(-c3ccc(C)nc3OCC)no2)cc(OCC)c1OCC	.	.	.	.
O=C(CN1CCN(Cc2ccccc2Cl)CC1)N=Nc1c(O)[nH]c2ccccc12	.	.	.	52.1
Cc1ccc(-c2ccccc2)n1-c1ccc(C(=O)O)cc1	.	.	.	.
COc1ccc(CC(=O)NNc2ncnc3c2cnn3-c2ccccc2)cc1	51.1	.	.	.
Cc1cccc(N2CCN(c3ccc(N4C(=O)CCCC4=O)cc3[N+](=O)[O-])CC2)c1C	.	.	.	.
